The text below walks through data of PubChem BioAssay AID485317 (Broad Institute, 2010).

The whole screen tested about 290,000 compounds, of which about 11,000 (3.8%) were called active. The entries come from a sample that favours actives as a whole. Values without a mark were called inactive.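 How the source made its calls: active means mean replicate inhibition above about 79%, with every replicate also reaching it (limit read from the data); inconclusive means only one of the two criteria met; inactive means mean below limit and not every replicate reaching it.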

In the test the target is FAD-linked sulfhydryl oxidase ALR (Homo sapiens) (UniProt P55789). As to the kind of experiment: inhibitors of human ALR sulfhydryl oxidase, primary screen, biochemical, H2O2 detection, HRP-luminol luminescence, single point (AID 485317). The following applies: purified ALR, DTT oxidation, hits give high values, concentration not given here.
FAD-linked sulfhydryl oxidase ALR (Homo sapiens), sequence (P55789 whole entry, looked up): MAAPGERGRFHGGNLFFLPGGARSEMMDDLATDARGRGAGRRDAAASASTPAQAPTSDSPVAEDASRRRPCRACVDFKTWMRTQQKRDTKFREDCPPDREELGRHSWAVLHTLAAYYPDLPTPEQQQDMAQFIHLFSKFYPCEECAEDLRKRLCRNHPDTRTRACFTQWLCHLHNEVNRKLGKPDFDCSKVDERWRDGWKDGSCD
As for `Cc1csc(NC(=O)C2=COCCO2)n1`, the inhibition – broadly, the change of the read-out against control, counted positive when it falls – is 1.03%.

Consider `O=C(c1cc(-c2ccco2)nc2ccccc12)N(Cc1nnc(-c2ccc(Cl)cc2)o1)C1CC1`, for which the inhibition was 2.44%.

On to `O=C(O)c1ccc(/C=N/Nc2nc(N3CCCCC3)nc(N3CCCCC3)n2)cc1`, for which the inhibition is 3.03%.

In the case of `CCC(=O)c1ccc(OCC(=O)Nc2ccc(N3CCCCC3)cc2)cc1`, the inhibition was -9.1%.

With `Cc1ccc(Nc2nc(-c3ccc(O)cc3O)cs2)nc1`, the inhibition is 98.8% (active).

In the case of `COc1ccc2cc(CCl)c(Cl)nc2c1`, the inhibition was 98% (active).

For the compound `NS(=O)(=O)c1ccc(N=Nc2c(O)[nH]c3ccc(Br)cc23)cc1`, the inhibition was -3.47%.

On to `Cc1cc(=O)oc2cc(NC(=O)C(C)Oc3ccccc3)ccc12` (stereo unspecified), for which the inhibition was -2.52%.

Turning to `Cc1ccc(S(=O)(=O)N(C)c2ccc(OCC(=O)OCC(=O)N(CC#N)c3ccccc3)cc2)cc1`, the inhibition is -18.6%.

In the case of `CC(C)(C)C1C/C(=C/c2ccco2)C(=O)/C(=C/c2ccco2)C1` (stereo unspecified), the inhibition is 96.3% (active).

For the compound `NS(=O)(=O)c1ccc(CCNC(=O)COC(=O)COc2cccc(C(F)(F)F)c2)cc1`, the inhibition is -3.46%.

For the compound `COc1ccc2nc3n(c(=O)c2c1)-c1cc(C)ccc1C(=O)NC3Cc1ccc(O)cc1` (stereo unspecified), the inhibition is -1.57%.

As to `CN=c1scc(-c2cc(OC)ccc2OC)n1/N=C/c1c(C)[nH]c2ccccc12`, the inhibition is 15.7%.

As for `COc1cccc(CC(=O)OCC(=O)NCc2ccc3c(c2)OCO3)c1`, the inhibition is -0.907%.

In the case of `CC1(C)C2CC[C@]3(C)C(CC=C4[C@@H]5C[C@@](C)(CO)CC[C@]5(C(=O)O)CC[C@]43C)[C@@]2(C)CC[C@@H]1O` (stereo partly specified), the inhibition is -8.21%.

For the compound `Cc1cc(C)cc(-c2nnc(SCC(=O)NC3CC3)o2)c1`, the inhibition was -0.0792%.

For the compound `O=C(CC(=O)Nc1ccc(Cl)c(Cl)c1)N/N=C/c1ccc(O)cc1`, the inhibition was 98.1% (active).

For the compound `CNC(C)C#Cc1ccc2sc3cc(OC)c(OC)cc3c(=O)c2c1` (stereo unspecified), the inhibition was -24.4%.

In the case of `CN(C)S(=O)(=O)c1cccc(-c2nn(-c3ccccc3)cc2/C=C2\SC(=S)N(CC(=O)O)C2=O)c1`, the inhibition was 95.8% (active).

As for `COc1ccc(NS(=O)(=O)c2ccc(C)c(C(=O)N(C)Cc3ccc(OC)cc3OC)c2)cc1`, the inhibition was -17.9%.

For `O=C(CN1C(=O)CSC1=O)N1CCCC(Nc2ccc(F)cc2)C1` (stereo unspecified), the inhibition is 99.1% (active).

As to `COc1ccc(NC(=O)CSc2nc(C)cs2)cc1`, the inhibition was -14.7%.

`COc1cc(OC)cc(-c2c(-c3cccs3)c3cc(-c4ccc(OC)nc4)ccc3n2C)c1`: the inhibition is -18.1%.

As to `Cc1cccc(N2CCN(C(=O)C3CCN(S(=O)(=O)c4cnc[nH]4)CC3)CC2)c1C`, the inhibition is 0.188%.

Take `CC(CNC(=O)Cn1cnc2c(OCc3ccccc3)ncnc21)c1ccccc1` (stereo unspecified): the inhibition is -1.23%.

For the compound `COc1cc(/C=N\Nc2nc(-c3cccs3)c(NC(C)=O)s2)ccc1O`, the inhibition was 98.9% (active).

As for `O=C(NN=C1CCC(=NNC(=O)c2cccnc2)CC1)c1cccnc1`, the inhibition was 99.1% (active).

`CC(NC(=O)c1ccccc1F)c1cccc2ccccc12` (stereo unspecified): the inhibition is -16.5%.

As to `COc1ccc(-c2csc(NC(=O)COC(=O)c3ccc(Br)o3)n2)cc1`, the inhibition is 53.6%.

In the case of `CC(=O)C(CC(=O)N1CCCC1)C(=O)Nc1ccc(Cl)cc1` (stereo unspecified), the inhibition is 23.9%.

Regarding `COc1cccc(CNC(C)C(=O)Nc2ccc(S(=O)(=O)N3CCCC3)cc2)c1` (stereo unspecified), the inhibition is -0.631%.

With `O=C(/C=C(O)/C=C/c1ccc(O)cc1)/C=C/c1ccc(O)cc1`, the inhibition is -0.191%.

`Cc1c(C(=O)N2CCCc3ccccc32)oc2ccccc12`: the inhibition is 1.77%.

With `Cc1noc(C)c1COc1ccccc1C(=O)N(C)CC(=O)Nc1cccc(F)c1`, the inhibition is -3.03%.

On to `CCOc1ccc(NC(=O)CN(C)C(=O)COc2cccc(CC)c2)cc1OCC`, for which the inhibition was -14.9%.

For the compound `Cc1ccsc1-c1nc(CSCC(=O)NCCN2CCCC2)c(C)o1`, the inhibition is 97.8% (active).

Regarding `COc1ccc(C(=O)CSc2nnc(-c3ccco3)o2)cc1`, the inhibition is 19.8%.

As to `COc1cc(N/C=C2\CC(=O)NC(C)=C2C#N)cc(OC)c1OC`, the inhibition is 97.1% (active).

`COc1ccc(/C=C2\SC(=O)N(CCC(=O)NC3CCS(=O)(=O)C3)C2=O)cc1` (stereo unspecified): the inhibition was -3.27%.

Regarding `CCCCOc1ccc(NC(=O)CSCC(=O)OCC)cc1`, the inhibition is 98.6% (active).

With `Cc1cc(NC(=O)CSc2ncc(C(F)(F)F)cc2Cl)no1`, the inhibition is -1.5%.

`O=C1N=C(N2CCCC2)S/C1=C\c1cccc(Br)c1`: the inhibition is 8.82%.

Regarding `COc1ccc(CCNC(=S)N2CCN(S(=O)(=O)c3ccc(Cl)cc3)CC2)cc1`, the inhibition is -0.053%.

On to `COc1ccc(C)cc1NC(=O)c1cc(-c2ccccc2)nc2c1cnn2C(C)C`, for which the inhibition was -1.17%.

Regarding `CN(C)c1ccc(NC(=O)CN2C3CCCC2CC(NC(=O)c2ccccc2)C3)cc1` (stereo unspecified), the inhibition was 99.7% (active).

With `Cc1ccc(S(=O)(=O)NCC(=O)N2CCN(c3ccccn3)CC2)cc1`, the inhibition was 3.32%.

For the compound `Cc1ccc2c(c1)NC(=O)[C@@]1(C)[C@@H](c3ccccc3)[C@H]3COc4ccc(Cl)cc4[C@@H]3N1C2=O`, the inhibition is 0.863%.

Consider `C[C@H]1CCC(=O)N([C@H](CSc2ccccc2)Cc2ccccc2)CC1`, for which the inhibition was -5.54%.

On to `CC(=O)NC(CC(=O)Nc1ccc(S(=O)(=O)N2CCOCC2)cc1)c1ccccc1` (stereo unspecified), for which the inhibition was -5.33%.

In the case of `COc1ccccc1N1CCN(C(=O)C2Cc3ccccc3CN2C(=O)c2ccco2)CC1` (stereo unspecified), the inhibition is 19.8%.

Regarding `COc1ccc(-c2cc(C(=O)N/N=C/c3cccnc3)c3ccccc3n2)c(OC)c1`, the inhibition is 0.831%.

Regarding `O=S(=O)(Nc1ncnc2sccc12)c1cccc(F)c1`, the inhibition is 8.21%.

`Cc1cc(Nc2ccc(Cl)cc2)nc(N2CCOCC2)n1`: the inhibition is -2.6%.

Turning to `O=C(O)c1cc(S(=O)(=O)Nc2ccc3cn[nH]c3c2)ccc1Br`, the inhibition was 42.7%.

For the compound `CC(=O)c1sc(NC(=O)CCN2C(=O)C3CC=CCC3C2=O)nc1-c1ccccc1` (stereo unspecified), the inhibition is 1.73%.

Regarding `OC(COCc1ccco1)CN1CCN(c2ccccc2)CC1` (stereo unspecified), the inhibition is 74.6%.
